Legend:
Assay in all cases: PBM; 200 nM protein, PBS
Details in all cases: dsDNA, one strand shown
[1] = target: SHOX (Homo sapiens, UniProt O15266 103-189)
[2] = target: SHOX (Homo sapiens, UniProt O15266 103-189, R173C)
[3] = target: NKX3-2 (Homo sapiens, UniProt P78367 192-278, P234S)
[4] = target: NKX3-2 (Homo sapiens, UniProt P78367 192-278)
[5] = target: CRX (Homo sapiens, UniProt O43186 26-111)
[6] = target: PROP1 (Homo sapiens, UniProt O75360 56-141)
[7] = target: PROP1 (Homo sapiens, UniProt O75360 56-141, R99H)
[8] = target: PROP1 (Homo sapiens, UniProt O75360 56-141, F88S)
[9] = target: VAX1 (Homo sapiens, UniProt Q5SQQ9 86-172)
[10] = target: VAX1 (Homo sapiens, UniProt Q5SQQ9 86-172, K157R)
VAX1 (Homo sapiens, UniProt Q5SQQ9 86-172, K157R), sequence (Q5SQQ9 86-172 K157R): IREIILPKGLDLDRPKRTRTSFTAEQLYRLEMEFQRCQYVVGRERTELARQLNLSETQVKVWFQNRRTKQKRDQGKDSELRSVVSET

NKX3-2 (Homo sapiens, UniProt P78367 192-278), sequence (P78367 192-278): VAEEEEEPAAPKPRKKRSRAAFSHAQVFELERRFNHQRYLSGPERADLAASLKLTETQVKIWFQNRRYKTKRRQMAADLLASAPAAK
NKX3-2 (Homo sapiens, UniProt P78367 192-278, P234S), sequence (P78367 192-278 P234S): as the sequence (P78367 192-278) above, with P43S counted along it
SHOX (Homo sapiens, UniProt O15266 103-189), sequence (O15266 103-189): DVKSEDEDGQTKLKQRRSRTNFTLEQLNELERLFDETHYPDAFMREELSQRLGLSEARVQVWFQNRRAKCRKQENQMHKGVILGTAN
SHOX (Homo sapiens, UniProt O15266 103-189, R173C), sequence (O15266 103-189 R173C): as the sequence (O15266 103-189) above, with R71C counted along it
PROP1 (Homo sapiens, UniProt O75360 56-141), sequence (O75360 56-141): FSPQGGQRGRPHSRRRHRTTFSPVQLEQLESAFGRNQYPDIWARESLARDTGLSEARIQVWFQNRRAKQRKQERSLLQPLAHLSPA
PROP1 (Homo sapiens, UniProt O75360 56-141, F88S), sequence (O75360 56-141 F88S): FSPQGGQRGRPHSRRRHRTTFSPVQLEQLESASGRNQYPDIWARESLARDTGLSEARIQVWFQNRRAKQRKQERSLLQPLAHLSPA
PROP1 (Homo sapiens, UniProt O75360 56-141, R99H), sequence (O75360 56-141 R99H): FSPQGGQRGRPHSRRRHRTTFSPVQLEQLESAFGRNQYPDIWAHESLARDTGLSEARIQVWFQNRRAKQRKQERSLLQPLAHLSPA
CRX, sequence (O43186 26-111): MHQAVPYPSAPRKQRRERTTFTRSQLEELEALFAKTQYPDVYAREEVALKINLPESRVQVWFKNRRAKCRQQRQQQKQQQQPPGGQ
VAX1 (Homo sapiens, UniProt Q5SQQ9 86-172), sequence (Q5SQQ9 86-172): as the sequence (Q5SQQ9 86-172 K157R) above, with R72K counted along it

Sequence: GCGGCGGA
- binding signal [1]: 7.1 upbm affinity estimate (log intensity, higher = more binding, comparable within an allelic series)
- binding signal [2]: 7.11 upbm affinity estimate (log intensity, higher = more binding, comparable within an allelic series)

Sequence: CTCTCCTC
- binding signal [1]: 7.22 upbm affinity estimate (log intensity, higher = more binding, comparable within an allelic series)
- binding signal [2]: 7.21 upbm affinity estimate (log intensity, higher = more binding, comparable within an allelic series)

Sequence: ATTACCTA
- binding signal [1]: 9.59 upbm affinity estimate (log intensity, higher = more binding, comparable within an allelic series)
- binding signal [3]: 11.2 upbm affinity estimate (log intensity, higher = more binding, comparable within an allelic series)
- binding signal [4]: 11.2 upbm affinity estimate (log intensity, higher = more binding, comparable within an allelic series)

Sequence: CTCCTCCC
- binding signal [1]: 7.03 upbm affinity estimate (log intensity, higher = more binding, comparable within an allelic series)
- binding signal [2]: 7.12 upbm affinity estimate (log intensity, higher = more binding, comparable within an allelic series)

Sequence: GCCGGGGA
- binding signal [1]: 7.02 upbm affinity estimate (log intensity, higher = more binding, comparable within an allelic series)
- binding signal [2]: 7.11 upbm affinity estimate (log intensity, higher = more binding, comparable within an allelic series)

Sequence: GGCTGGCA
- binding signal [1]: 7.2 upbm affinity estimate (log intensity, higher = more binding, comparable within an allelic series)
- binding signal [2]: 7.13 upbm affinity estimate (log intensity, higher = more binding, comparable within an allelic series)

Sequence: CGGGCGTC
- binding signal [1]: 7.36 upbm affinity estimate (log intensity, higher = more binding, comparable within an allelic series)
- binding signal [2]: 7.21 upbm affinity estimate (log intensity, higher = more binding, comparable within an allelic series)
- binding signal [3]: 10.6 upbm affinity estimate (log intensity, higher = more binding, comparable within an allelic series)
- binding signal [4]: 10.5 upbm affinity estimate (log intensity, higher = more binding, comparable within an allelic series)

Sequence: AATTCTGA
- binding signal [5]: 10 upbm affinity estimate (log intensity, higher = more binding, comparable within an allelic series)

Sequence: GACAGCCC
- binding signal [1]: 7.16 upbm affinity estimate (log intensity, higher = more binding, comparable within an allelic series)
- binding signal [2]: 7.16 upbm affinity estimate (log intensity, higher = more binding, comparable within an allelic series)

Sequence: CCGGCGTC
- binding signal [1]: 7.01 upbm affinity estimate (log intensity, higher = more binding, comparable within an allelic series)
- binding signal [2]: 7.17 upbm affinity estimate (log intensity, higher = more binding, comparable within an allelic series)

Sequence: CCCCTTCC
- binding signal [1]: 7.19 upbm affinity estimate (log intensity, higher = more binding, comparable within an allelic series)
- binding signal [2]: 7.03 upbm affinity estimate (log intensity, higher = more binding, comparable within an allelic series)

Sequence: GCATTACC
- binding signal [1]: 8.63 upbm affinity estimate (log intensity, higher = more binding, comparable within an allelic series)
- binding signal [2]: 7.62 upbm affinity estimate (log intensity, higher = more binding, comparable within an allelic series)

Sequence: CGGGGCCA
- binding signal [1]: 6.97 upbm affinity estimate (log intensity, higher = more binding, comparable within an allelic series)
- binding signal [2]: 7.1 upbm affinity estimate (log intensity, higher = more binding, comparable within an allelic series)

Sequence: CCAGGGCG
- binding signal [1]: 7.04 upbm affinity estimate (log intensity, higher = more binding, comparable within an allelic series)
- binding signal [2]: 7.02 upbm affinity estimate (log intensity, higher = more binding, comparable within an allelic series)
- binding signal [6]: 6.67 upbm affinity estimate (log intensity, higher = more binding, comparable within an allelic series)
- binding signal [7]: 6.55 upbm affinity estimate (log intensity, higher = more binding, comparable within an allelic series)
- binding signal [8]: 6.42 upbm affinity estimate (log intensity, higher = more binding, comparable within an allelic series)
- binding signal [3]: 10.3 upbm affinity estimate (log intensity, higher = more binding, comparable within an allelic series)
- binding signal [4]: 10.2 upbm affinity estimate (log intensity, higher = more binding, comparable within an allelic series)

Sequence: CACCGGGG
- binding signal [1]: 7.32 upbm affinity estimate (log intensity, higher = more binding, comparable within an allelic series)
- binding signal [2]: 7.13 upbm affinity estimate (log intensity, higher = more binding, comparable within an allelic series)
- binding signal [6]: 6.79 upbm affinity estimate (log intensity, higher = more binding, comparable within an allelic series)
- binding signal [7]: 6.87 upbm affinity estimate (log intensity, higher = more binding, comparable within an allelic series)
- binding signal [8]: 6.47 upbm affinity estimate (log intensity, higher = more binding, comparable within an allelic series)

Sequence: CCAATCAC
- binding signal [1]: 8.6 upbm affinity estimate (log intensity, higher = more binding, comparable within an allelic series)
- binding signal [2]: 7.61 upbm affinity estimate (log intensity, higher = more binding, comparable within an allelic series)
- binding signal [9]: 8.98 upbm affinity estimate (log intensity, higher = more binding, comparable within an allelic series)
- binding signal [10]: 8.89 upbm affinity estimate (log intensity, higher = more binding, comparable within an allelic series)

Sequence: CCACCTCG
- binding signal [1]: 7.13 upbm affinity estimate (log intensity, higher = more binding, comparable within an allelic series)
- binding signal [2]: 7.18 upbm affinity estimate (log intensity, higher = more binding, comparable within an allelic series)

Sequence: AGGGTCGG
- binding signal [1]: 7.15 upbm affinity estimate (log intensity, higher = more binding, comparable within an allelic series)
- binding signal [2]: 7.14 upbm affinity estimate (log intensity, higher = more binding, comparable within an allelic series)

Sequence: CGAGCGCA
- binding signal [1]: 7.22 upbm affinity estimate (log intensity, higher = more binding, comparable within an allelic series)
- binding signal [2]: 7.31 upbm affinity estimate (log intensity, higher = more binding, comparable within an allelic series)

Sequence: CGCAGCCG
- binding signal [1]: 7.02 upbm affinity estimate (log intensity, higher = more binding, comparable within an allelic series)
- binding signal [2]: 7.12 upbm affinity estimate (log intensity, higher = more binding, comparable within an allelic series)

Sequence: CGGTTGCC
- binding signal [1]: 7.18 upbm affinity estimate (log intensity, higher = more binding, comparable within an allelic series)
- binding signal [2]: 7.25 upbm affinity estimate (log intensity, higher = more binding, comparable within an allelic series)

Sequence: CCTCGGAG
- binding signal [1]: 7.14 upbm affinity estimate (log intensity, higher = more binding, comparable within an allelic series)
- binding signal [2]: 7.17 upbm affinity estimate (log intensity, higher = more binding, comparable within an allelic series)

— publication PMC11006913
